Screening data deposited in PubChem by National Center for Advancing Translational Sciences (NCATS).
Pf Dd2 growth: inhibitors of Plasmodium falciparum Dd2 growth; P. falciparum Dd2 growth, SYBR Green, 72 h; Potency, µM (doses to about 28.9 µM), without a hit: at the top dose activity, negative = inhibition, usual class: inhibitors; hit rate 4.3% among 120,000; AID 1347417; active = well fitted inhibition curve with a large enough effect;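 also: plate controls were DMSO vehicle for no effect and reference drug for full effect; nearly all actives have a fitted effect of over 65% in size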
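Infected erythrocytes (Dd2, 0.3% parasitemia, 2.5% hematocrit final) are added to compound in RPMI-1640/Albumax II medium, grown 72 h at 37C in low oxygen, then lysed with saponin/Triton-X containing SYBR Green and read by fluorescence.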
Active calls of the source: *; [ ] = remark or other dose. The full list was thinned out, with hits kept by preference. Potency is read from the fitted curve at half-maximal effect.

How did Cc1cc(C)cc(-n2c(SCC(=O)Nc3ccc4c(c3)OCO4)nc3c([nH]c4ccccc43)c2=O)c1 do in these assays?
Pf Dd2 growth: -16%

How did O=C(Nc1ccc(Cl)cc1)c1nc2c(o1)CCN(Cc1ccccc1)CC2 do in these assays?
Pf Dd2 growth: inactive

What do the screens show for `CCCC(=O)N1Cc2ccccc2CC2(CCCCN2Cc2ccncc2)C1` (stereo not given)?
Pf Dd2 growth: 8.9µM*

Results for Cc1ccc(CN2CC[C@@H](CO)N(C)c3cccnc3C2)s1 ?
Pf Dd2 growth: inactive

Results for COc1cccc(NC(=O)NC[C@@H]2C=C(C)[C@H](CC(=O)N3CCOCC3)C[C@H]2C(C)C)c1 ?
Pf Dd2 growth: -20%

How did COc1ccc(C(=O)Nc2ccc3n(c2=O)C[C@H]2C[C@@H]3CN(S(=O)(=O)c3ccc(OC)cc3)C2)cc1 do in these assays?
Pf Dd2 growth: 7%

Results for O=C(Cc1c[nH]c2ccccc12)N1CCC(Cc2nc(-c3ccccc3)n[nH]2)CC1 ?
Pf Dd2 growth: -5%

How did CC(C)C(=O)N1CCC(N2C(=O)C3(CCCC3)C2c2ccccc2)CC1 (stereo not given) do in these assays?
Pf Dd2 growth: -6%

What do the screens show for `O=C(c1cc(-c2ccc(Br)cc2)n[nH]1)N1CCN(S(=O)(=O)c2ccc(Br)s2)CC1`?
Pf Dd2 growth: 8.9µM*

How did CN(C)CC(O)c1cc2n(n1)CCN(C(=O)CCc1ccc(=O)[nH]n1)C2 (stereo not given) do in these assays?
Pf Dd2 growth: 8%

Results for CC1=C(c2ccc(C)c(C)c2)S(=O)(=O)N=C1N1CCC(C(=O)N2CCC(C(N)=O)CC2)CC1 ?
Pf Dd2 growth: inactive

What do the screens show for `COc1ccc(-c2nc(C3CC(=O)N(c4ccc(OC)c(OC)c4)C3)no2)cc1F` (stereo not given)?
Pf Dd2 growth: 49%

Results for O=C(C1CCC(CNS(=O)(=O)c2cccs2)CC1)N1CCN(c2ccc(Cl)cc2)CC1 (stereo not given) ?
Pf Dd2 growth: 13µM*

How did Cc1ccc(CN2Cc3[nH]cnc3C[C@H]2c2nc(-c3ccc4ccccc4c3)no2)cc1 do in these assays?
Pf Dd2 growth: -29%[44.1 µM]

What do the screens show for `C#CCNC(=O)C[C@@H]1C[C@@H](C(C)C)[C@H](CNC(=O)c2ccccn2)C=C1C`?
Pf Dd2 growth: -10%[44.1 µM]

What do the screens show for `Cn1cccc1C(=O)NCC(=O)N1CCCCCCNC(=O)CC1c1ccccc1` (stereo not given)?
Pf Dd2 growth: 14%

How did COc1ccc(S(=O)(=O)N(CC(=O)NCc2ccccc2OC)c2ccc(C)cc2)cc1 do in these assays?
Pf Dd2 growth: -20%

How did CCOc1ccccc1NC(=O)Cn1c(N2CCC(C)CC2)nc(C)cc1=O do in these assays?
Pf Dd2 growth: 11µM*

What do the screens show for `Cc1cc(CN(C)Cc2cn(-c3cccc(F)c3)nc2-c2ccc(C)o2)n[nH]1`?
Pf Dd2 growth: -2%

Results for C=C[C@H]1CN2CC[C@H]1C[C@@H]2CNCc1ccc(SC)cc1 ?
Pf Dd2 growth: 7.1µM*

What do the screens show for `O=C(NCC1CC1)c1csc(N2CCN(c3ccccc3F)CC2)n1`?
Pf Dd2 growth: -4%

How did CC(=O)N1CCC(NC[C@H]2C[C@@H]3CCN2C[C@@H]3c2cc(C3CCCC3)nc(C)n2)CC1 do in these assays?
Pf Dd2 growth: inactive

What do the screens show for `Cc1ccn2c(C(=O)NCC3CCN(c4cnn(C)c(=O)c4)C3)nnc2n1` (stereo not given)?
Pf Dd2 growth: 2%

How did O=C(O)CCC(=O)N1Cc2ccccc2CC2(CCCN2Cc2ccccc2)C1 (stereo not given) do in these assays?
Pf Dd2 growth: -14%

What do the screens show for `O=C(CN1C(=O)CC(c2ccccc2)=Nc2ccccc21)Nc1ccc(Br)cc1`?
Pf Dd2 growth: 10µM*

Results for O=C(Cn1c(-c2cccs2)cc2cc(F)ccc21)NCCCN1CCN(c2ccc(F)cc2)CC1 ?
Pf Dd2 growth: 6.3µM*

Results for COc1cccc(-c2noc(N3CCCC3)n2)c1OC ?
Pf Dd2 growth: -5%

Results for COc1cccc([S+](=O)([O-])N2CCc3nc(C4CC4)nc(-c4ccc(Cl)cc4)c3C2)c1 ?
Pf Dd2 growth: -20%

What do the screens show for `COc1ccccc1C(=O)NC[C@@H]1C=C(C)[C@H](CC(=O)NCc2ccccn2)C[C@H]1C(C)C`?
Pf Dd2 growth: inactive

How did O=C(Cc1ccsc1)NC1CCc2nnc(C3CC3)n2CC1 (stereo not given) do in these assays?
Pf Dd2 growth: 3%

How did CS(=O)(=O)c1ccc(O[C@H]2COCCN(C(=O)c3cnccn3)C2)cc1 do in these assays?
Pf Dd2 growth: inactive

What do the screens show for `O=C1NC2(CCN(C(=O)c3ccccc3)CC2)Oc2ccccc21`?
Pf Dd2 growth: -24%[44.1 µM]

What do the screens show for `Cc1nc(-c2ccc(C(F)(F)F)cc2)cc([C@H]2CN3CC[C@H]2C[C@@H]3CNC(=O)N2CCOCC2)n1`?
Pf Dd2 growth: inactive

Results for CN(Cc1ccccc1)C(=O)C[C@@H]1c2nc(NC(=O)CC(C)(C)C)sc2C[C@@H]2[C@](C)(CO)[C@H](O)CC[C@]21C ?
Pf Dd2 growth: inactive

Results for O=C(c1cc(Br)cn2ccnc12)N1CCC(N2CCCCCC2=O)CC1 ?
Pf Dd2 growth: 10%

Results for CCC1(N2CCN(C(=O)COc3cccc(Cl)c3)CC2)CCN(C(=O)NC)C1 (stereo not given) ?
Pf Dd2 growth: 10µM*

What do the screens show for `COc1cncc(CN2CC[C@@H]3OCC(=O)N(Cc4ccccc4)[C@H]3CC2)c1`?
Pf Dd2 growth: -9%[44.1 µM]

How did Cc1cc(Cl)ccc1S(=O)(=O)N1CCN(C2CCN(CCC(C)C)C2=O)CC1 (stereo not given) do in these assays?
Pf Dd2 growth: -28%

Results for Cc1c(C(=O)OCC2CCCCC2)[nH]c2c1C(=O)CC(c1ccc(F)cc1)C2 (stereo not given) ?
Pf Dd2 growth: -13%

Results for Cc1cc(C)c(NS(=O)(=O)c2ccc3c(c2)CC(C)N3C(=O)C2CCC2)c(C)c1 (stereo not given) ?
Pf Dd2 growth: 19%

What do the screens show for `Cc1noc(C)c1[S+](=O)([O-])N1CCC2CC(=O)NCCC2C1` (stereo not given)?
Pf Dd2 growth: 8%

How did O=C1CC(c2ccccc2)N(C(=O)CNS(=O)(=O)Cc2ccccc2)CCCCCN1 (stereo not given) do in these assays?
Pf Dd2 growth: -5%

Results for COc1ccc(OC)c(C2CC(=O)c3c([nH]c(C(=O)OC4CCC(C)CC4)c3C)C2)c1 (stereo not given) ?
Pf Dd2 growth: 10µM*

What do the screens show for `CCN(Cc1ccc(C)o1)C(=O)c1cccc(CCC(C)(C)O)c1`?
Pf Dd2 growth: 4%

How did COC(=O)c1sccc1S(=O)(=O)N(CC(=O)Nc1ccc(C)cc1)c1ccccc1 do in these assays?
Pf Dd2 growth: -17%

How did CC(C)(Oc1ccc2c(c1)CCC2)C(=O)N1CCC2(CCCNC2=O)C1 (stereo not given) do in these assays?
Pf Dd2 growth: -2%

What do the screens show for `O=C(Nc1ccccc1F)N1CCCC(c2nc(C3CCOCC3)no2)C1` (stereo not given)?
Pf Dd2 growth: 42%

How did CCOC(=O)C1=C(C)N=C2SC=C(CC(=O)N3CCC(C)CC3)N2C1c1cccc(OC)c1 (stereo not given) do in these assays?
Pf Dd2 growth: -18%

What do the screens show for `Cc1noc(C)c1CCC(=O)NCc1cc2n(n1)CCN(C(=O)N(C)C)C2`?
Pf Dd2 growth: 17%

How did c1ccc(CN2Cc3[nH]cnc3C[C@H]2c2nc(-c3ccncc3)no2)cc1 do in these assays?
Pf Dd2 growth: 10µM*

Results for COc1ccc(NC(=O)NC[C@H]2O[C@@H]3C[C@@H](CC(=O)NCc4cnn(C)c4)O[C@@H]3[C@@H]2O)cc1 ?
Pf Dd2 growth: inactive

Results for CC(C)Oc1cccc2c1c(NC(=O)C1CC(=O)N(C)C1)nn2Cc1ccccc1 (stereo not given) ?
Pf Dd2 growth: -11%

Results for COCCCNC(=O)c1c(OCC(C)C)cc(=O)n2c1CCCCC2 ?
Pf Dd2 growth: 40%
